# Tgondii IFNg: blocks Toxoplasma gondii growth in the presence of IFN-gamma; Toxoplasma gondii growth in IFN-gamma-treated host cells; active compounds read low; activity change, negative = inhibition, % (concentration not given with the values); 3.8% of 69,000 active; AID 1259416; in the data active = activity change below about -70%, passing the limit was not always enough;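 also: host cells are HeLa cells infected with Toxoplasma gondii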
# Starred values were filed as active, the others as inactive; i = inactive; ! = repeats disagree. The full list was thinned out, with hits kept by preference.
SMILES,Tgondii IFNg
CCOc1cccc(-c2noc(-c3c(O)c4ccccc4[nH]c3=O)n2)c1,-55
COc1ccc(OC)c(CNc2nc(-c3ccc(Cl)cc3)nc3ccccc23)c1,-33
CSc1ccc(C2c3[nH]c4ccccc4c3CCN2C(=O)c2cccnc2)cc1 (centres undefined),468
CN(C)CCNC(=O)c1cc(-c2cnc(-c3ccnn3C)nc2)cn1C,71
Cc1ccc(-n2[nH]c(C)c(CC(=O)O)c2=O)cc1,78
O=C(Nc1ccc(F)cc1)c1c(O)c2cccnc2n(-c2cccc(F)c2)c1=O,60
Cc1oc(-c2ccc(C(=O)NCCc3cccs3)cc2)nc1CN1CCc2ccccc21,-89*
CC(NC(=O)Cc1cc(F)cc(F)c1)C(=O)NC(C(=O)OC(C)(C)C)c1ccccc1 (centres undefined),18
CSc1nccc(-c2ccc(S(C)(=O)=O)cc2)n1,-4
c1ccc(COC2CCCN(Cc3cc4ccccc4o3)C2)nc1 (centres undefined),-4
O=C(c1cnccn1)N1CCO[C@H]2CCN(Cc3ccccc3Cl)C[C@H]21,15
Cc1ccc(NC(=O)CN2CCC3(CC2)N=C(c2cccc(F)c2)C(=O)N3)cc1C,38
CCOc1ccccc1-c1nc(Cn2nnc(C(=O)Nc3ccccc3OC)c2C)c(C)o1,-19
CO[C@@H]1CN(C)C(=O)c2cc(NC(=O)c3nc4ccccc4s3)ccc2OC[C@@H](C)NC[C@H]1C,-66
COc1ccc(-c2nc(C3CCN(S(=O)(=O)C4CC4)CC3)cc3c2ncn3C)cc1,-22
COc1cccc(-c2cc(C(=O)Nc3cnn(Cc4cccc(F)c4)c3)on2)c1,-96*
CC(C)c1ccc(NC(=O)CSc2nccc(-c3csc(-c4ccccc4)n3)n2)cc1,-22
Cc1ncc(-c2ccnc(Nc3ccc(S(C)(=O)=O)cc3)n2)n1C(C)C,-77*
CC(C)NCC(O)COc1cccc2ccccc12 (centres undefined),-5
CC(C)c1cc(C2CCN(C(=O)Cn3nc4ccccc4n3)CC2)[nH]n1,-2
Cc1ccc(C2c3[nH]c4ccccc4c3CCN2C(=O)c2cc3ccccc3[nH]2)cc1 (centres undefined),-79*
N#CCNC(=O)c1ccc(-c2ccnc(Nc3ccc(N4CCOCC4)cc3)n2)cc1,-80*
CNCCC=C1c2ccccc2C=Cc2ccccc21,16
CC(=O)Nc1ccc(-c2cn(Cc3ccc(Cl)cc3)nn2)cc1,10
O[C@H]1CCN(CC2CCOC2)[C@H]1Cc1ccccc1 (some centres undefined),13
SMILES,Tgondii IFNg
Cc1ccc(N2CC3(CCN(C(=O)Nc4ccc(F)cc4)C3)CC2=O)cc1 (centres undefined),-11
Cc1nc(C(C)C)sc1C(=O)NCCNS(C)(=O)=O,34
COc1ccc(NC(=O)c2nc(Nc3ccc(C)cc3)c3ccccc3n2)c(OC)c1,-112*
Fc1ccc(Cn2ncc3c2CN(c2nc4ccccc4o2)C3)cc1,-59
Cc1cc(C)n(Cc2nc(-c3ccc(NC(=O)Cc4cccc(F)c4)cc3)oc2C)n1,-38
Cc1cccc(Cn2nc(C)cc2NC(=O)c2ccc(=O)[nH]c2)c1,-47
COc1ccc(F)c(-c2cnc(-n3cnnc3)cc2C)c1,-81*
CN(C)C(=O)Cc1nnc2n1CCN(Cc1ccsc1)C2,-4
Cc1ccc(-c2nc(CNC(=O)C3[C@H]4CNC[C@@H]34)[nH]c2-c2ccccn2)cc1 (some centres undefined),2
CCN(CC)C(=O)c1cc(=O)n(CC(=O)Nc2cccc(Br)c2)c2ccccc12,-12
CCN(CC)C(=O)c1cc(=O)n(CC(=O)Nc2ccc3c(c2)OCO3)c2ccccc12,-32
CS(=O)(=O)NC1CCN(CCn2c(=O)oc3ccccc32)CC1,-4
Cc1ccc(NC(=O)N2CCc3nc(-c4ccccc4)sc3C2)cc1C,101
CCN(CC)S(=O)(=O)c1ccc2c(c1)cc(C(=O)NCC1CCN(Cc3ccc(C)cc3)C1)n2C (centres undefined),-96*
OC(CNCCNc1ncccc1C(F)(F)F)Cn1ccc2ccccc21 (centres undefined),-82*
COc1cc2c(cc1CN1CCC(NC(C)=O)(c3ccc(F)cc3)CC1)CCC2,-11
Cc1nc(C2CC2)ncc1C(=O)NCc1nccn1Cc1ccccc1,2
Cn1ccnc1CN1C[C@H]2CN(C(=O)c3ccccc3)C[C@@H]2C1,-48
NC1(C(=O)O)CCN(Cc2ccccc2-c2ccco2)C1 (centres undefined),4
Cc1cc(C)n(Cc2nc(-c3ccc(NC(=O)COc4ccccc4)cc3)oc2C)n1,-2
Cc1cnn(Cc2nc(-c3ccc(NC(=O)c4ccc(C#N)cc4)cc3)oc2C)c1,-52
CCCCC[C@H](CC(=O)NO)C(=O)N[C@H](C(=O)N1CCC[C@H]1CO)C(C)C,-77*
CC(C)N1CCC2(CC1)CC(COCC1CC1)N(c1ncccn1)C2 (centres undefined),-46
Cc1ccc(CNC2CCc3c(ccc(=O)n3Cc3cccnc3)C2)o1 (centres undefined),-24
O=C1CCC(=O)N1CN(Cc1ccccc1)Cc1ccccc1,-43
SMILES,Tgondii IFNg
CN1C(=O)c2cc(NC(=O)c3ccc4c(c3)OCO4)ccc2OC[C@H]2O[C@H](CC(=O)O)CC[C@@H]21,-11
C[C@H]1CN([C@@H](C)CO)C(=O)c2cc(C#Cc3ccccc3)cnc2O[C@H]1CN(C)C(=O)c1ccccc1,-14
O=C(Nc1ccc2c(c1)OCCO2)c1c(O)c2cccnc2[nH]c1=O,i
Cc1cc(C(=O)N2CC(=O)N(C3CCCCC3)CC(OCc3ccccc3)C2)nc(C)n1 (centres undefined),10
CCOc1ccc(C(=O)Nc2ccc(-c3nc(Cn4cccn4)c(C)o3)cc2)cc1,-99*
COc1ccc(NC(=O)c2ccco2)cc1NC(=O)c1cccnc1Cl,3
C=CCn1c(SCc2ccccn2)nc2c([nH]c3ccccc32)c1=O,30
Cc1oc(-c2ccccc2)nc1CNS(=O)(=O)c1ccc(F)cc1,-7
C[C@@H]1CN([C@H](C)CO)C(=O)c2c(c3ccccc3n2C)-c2ccccc2CO[C@H]1CN(C)Cc1cccc(C(F)(F)F)c1,-74*
COCCc1noc(CN(C)C(=O)c2oc3cc(C)ccc3c2C)n1,3
CC(NC(=O)Cc1nc2ccccc2[nH]1)c1ccc(O)c(F)c1 (centres undefined),-4
COCC(=O)N1CCOCC2(CCC(CN(C)Cc3ccco3)O2)C1 (centres undefined),-46
CC(=O)C(Sc1nccc(-c2cccnc2)n1)C(C)=O,-58
COC(=O)c1ccccc1SC(CC(=O)c1cccnc1)c1ccc(F)cc1 (centres undefined),-8
Cc1nc(C)n(CCNC(=O)c2cn(-c3ccccc3)nn2)n1,7

# Bioassay records (PubChem BioAssay)
